Data reported in PubChem BioAssay (NCI).
This is part of a sample that, as a whole, favours compounds with a hit. Of some 83,000 tested, about 20% had one in any assay.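 Note: values are percent growth. 100 is the growth of untreated cells, values between 100 and 0 indicate rising inhibition; between -100 and 0 indicates cell death.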 Activity calls are given as the source filed them. How the source made its calls: active means growth percent below 10; inactive means the rest. Where a SMILES comes first, the peptide text is derived from it. Bridges are numbered along the chain shown (N, C = ends). [ ]: non-standard residue; d: D form. The star is where a group is joined. ξ: configuration not given here. ξNMePhe(4-NMe2) = CNC(Cc1ccc(N(C)C)cc1)C(=O)O; Picolinoyl(3-OH) = O=C(c1ncccc1O)*; ξPip(4-oxo) = O=C1CCNC(C(=O)O)C1; Phg = N[CH](C(=O)O)c1ccccc1; Abu = CC[CH](N)C(=O)O

tested on: DU-145 prostate; experiment: NCI-60 one-dose screen, 48 h (100 = growth as untreated, 0 = no growth, -100 = all killed); settings: 10 µM

SMILES	growth
N#CC1(Nc2ccc3c4c(cccc24)CC3)CCCCC1	103% (inactive)
CCCC1(c2ccccc2)NC(=O)NC1=O (stereo not drawn)	108% (inactive)
O=C(NN=C1CCCCC1)C(=O)NN=C1CCCCC1	121% (inactive)
CC1CCCC(CC(N)=O)CC1 (stereo not drawn)	117% (inactive)
CC(=O)OC(OC(C)=O)C1CCCO1 (stereo not drawn)	112% (inactive)
CCOc1ccc(/C=N/N=C(N)N)cc1OCC	117% (inactive)
COc1ccc2c(NCCCCCCCCNc3c4ccccc4nc4cc(OC)ccc34)c3ccccc3nc2c1	-100% (active)
Nc1ncnc2[nH]ncc12	2.47% (active)
Cc1ccc(C(=O)c2ccccc2)c(C)c1	104% (inactive)
O=C(c1ccc(Cl)cc1)c1ccccc1Cl	123% (inactive)
COc1cc2c(cc1O)CC[C@@H]1C2CC[C@@]2(C)C1CC[C@@H]2O (stereo partly drawn)	11% (inactive)
CC(=O)OCC1=CC2OC(=O)C3=COC(OC4OC(CO)C(O)C(O)C4O)C1C32 (stereo not drawn)	114% (inactive)
CC1(C)N=C(N)N=C(N)N1c1cccc(Br)c1	53.4% (inactive)
C/C(=C\c1ccc([N+](=O)[O-])cc1)C(=O)O	110% (inactive)
Oc1ccccc1-c1nnco1	99.7% (inactive)
CO[C@H]1C[C@@H]2CC[C@@H](C)[C@@](O)(O2)C(=O)C(=O)N2CCCC[C@H]2C(=O)O[C@H]([C@H](C)C[C@@H]2CC[C@@H](O)[C@H](OC)C2)CC(=O)[C@H](C)C=C(C)[C@@H](O)[C@@H](OC)C(=O)[C@H](C)C[C@H](C)/C=C/C=C/C=C1C	32.4% (inactive)
Cc1cccc(C(=O)N(C(C)C)C(C)C)c1	103% (inactive)
CC1(C)/C(=C\CO)C2CCC1C2 (stereo not drawn)	120% (inactive)
CN(C)c1ccc(S(=O)(=O)O)cc1	110% (inactive)
O=[N+]([O-])c1ccc(/C=C/C=C/c2ccccc2)c(Cl)c1	109% (inactive)

SMILES	growth
N#CSc1cc(S(N)(=O)=O)ccc1N	115% (inactive)
CCC1NC(=O)C(NC(=O)c2ncccc2O)C(C)OC(=O)C(c2ccccc2)NC(=O)C2CC(=O)CCN2C(=O)C(Cc2ccc(N(C)C)cc2)N(C)C(=O)C2CCCN2C1=O (stereo not drawn) (tested in a mixture with another compound) ({Picolinoyl(3-OH)}-T[Abu]P[ξNMePhe(4-NMe2)][ξPip(4-oxo)][Phg]; ester 1-C; configuration not given here)	46.9% (inactive)
C=CCNc1ccccc1	122% (inactive)
CCOC(=O)C(CCC(C)C)C(=O)OCC	107% (inactive)
COc1cccc(Sc2ccc([N+](=O)[O-])c3no[n+]([O-])c23)c1	67.3% (inactive)
CC1CC(O)CC(C)(C)C1 (stereo not drawn)	101% (inactive)
Oc1ccccc1O	106% (inactive)
Clc1ccc(-c2n[nH]c3c2Cc2ccccc2-3)cc1Cl	130% (inactive)
CC1OC(Oc2c(-c3ccc(O)c(O)c3)oc3cc(O)cc(O)c3c2=O)C(O)C(O)C1O (stereo not drawn)	109% (inactive)
O=c1[nH]nc(SC2CCCCC2)c(=O)[nH]1	114% (inactive)
CC(C)C1CCCCC1O (stereo not drawn)	113% (inactive)
CCC(C#N)(CC)c1ccccc1	109% (inactive)
CC(=O)c1ccc(C(C)(C)C)cc1	105% (inactive)
CC(C)OC(=O)c1cc(NC(=S)OC(C)C)ccc1Cl	83.8% (inactive)
Cc1cc2ccccc2c(O)c1C#N	120% (inactive)
OCCN1CCOCC1	124% (inactive)
CC(=O)Oc1ccc(Br)cc1C(=O)O	120% (inactive)
C#CCSc1nnnn1-c1ccc(Br)c(C)c1	107% (inactive)
c1ccc2c(c1)Sc1ccccc1S2	108% (inactive)

tested on: K-562 leukemia; experiment: as above; settings: 10 µM

SMILES	growth
N#CC1(Nc2ccc3c4c(cccc24)CC3)CCCCC1	89.7% (inactive)
CCCC1(c2ccccc2)NC(=O)NC1=O (stereo not drawn)	135% (inactive)
O=C(NN=C1CCCCC1)C(=O)NN=C1CCCCC1	81.1% (inactive)
CC1CCCC(CC(N)=O)CC1 (stereo not drawn)	94.3% (inactive)
CC(=O)OC(OC(C)=O)C1CCCO1 (stereo not drawn)	135% (inactive)
CCOc1ccc(/C=N/N=C(N)N)cc1OCC	98.7% (inactive)
COc1ccc2c(NCCCCCCCCNc3c4ccccc4nc4cc(OC)ccc34)c3ccccc3nc2c1	-100% (active)
Nc1ncnc2[nH]ncc12	13% (inactive)
Cc1ccc(C(=O)c2ccccc2)c(C)c1	125% (inactive)
O=C(c1ccc(Cl)cc1)c1ccccc1Cl	96.8% (inactive)
COc1cc2c(cc1O)CC[C@@H]1C2CC[C@@]2(C)C1CC[C@@H]2O (stereo partly drawn)	2.79% (active)
CC(=O)OCC1=CC2OC(=O)C3=COC(OC4OC(CO)C(O)C(O)C4O)C1C32 (stereo not drawn)	121% (inactive)
CC1(C)N=C(N)N=C(N)N1c1cccc(Br)c1	23.2% (inactive)
C/C(=C\c1ccc([N+](=O)[O-])cc1)C(=O)O	97.9% (inactive)
Oc1ccccc1-c1nnco1	75.4% (inactive)
CO[C@H]1C[C@@H]2CC[C@@H](C)[C@@](O)(O2)C(=O)C(=O)N2CCCC[C@H]2C(=O)O[C@H]([C@H](C)C[C@@H]2CC[C@@H](O)[C@H](OC)C2)CC(=O)[C@H](C)C=C(C)[C@@H](O)[C@@H](OC)C(=O)[C@H](C)C[C@H](C)/C=C/C=C/C=C1C	51.5% (inactive)
Cc1cccc(C(=O)N(C(C)C)C(C)C)c1	104% (inactive)
CC1(C)/C(=C\CO)C2CCC1C2 (stereo not drawn)	105% (inactive)
CN(C)c1ccc(S(=O)(=O)O)cc1	104% (inactive)
O=[N+]([O-])c1ccc(/C=C/C=C/c2ccccc2)c(Cl)c1	91.8% (inactive)

SMILES	growth
N#CSc1cc(S(N)(=O)=O)ccc1N	113% (inactive)
CCC1NC(=O)C(NC(=O)c2ncccc2O)C(C)OC(=O)C(c2ccccc2)NC(=O)C2CC(=O)CCN2C(=O)C(Cc2ccc(N(C)C)cc2)N(C)C(=O)C2CCCN2C1=O (stereo not drawn) (tested in a mixture with another compound) ({Picolinoyl(3-OH)}-T[Abu]P[ξNMePhe(4-NMe2)][ξPip(4-oxo)][Phg]; ester 1-C; configuration not given here)	38.3% (inactive)
C=CCNc1ccccc1	113% (inactive)
CCOC(=O)C(CCC(C)C)C(=O)OCC	103% (inactive)
COc1cccc(Sc2ccc([N+](=O)[O-])c3no[n+]([O-])c23)c1	8.93% (active)
CC1CC(O)CC(C)(C)C1 (stereo not drawn)	110% (inactive)
Oc1ccccc1O	112% (inactive)
Clc1ccc(-c2n[nH]c3c2Cc2ccccc2-3)cc1Cl	92.4% (inactive)
CC1OC(Oc2c(-c3ccc(O)c(O)c3)oc3cc(O)cc(O)c3c2=O)C(O)C(O)C1O (stereo not drawn)	103% (inactive)
O=c1[nH]nc(SC2CCCCC2)c(=O)[nH]1	84.3% (inactive)
CC(C)C1CCCCC1O (stereo not drawn)	164% (inactive)
CCC(C#N)(CC)c1ccccc1	97.1% (inactive)
CC(=O)c1ccc(C(C)(C)C)cc1	103% (inactive)
CC(C)OC(=O)c1cc(NC(=S)OC(C)C)ccc1Cl	73.7% (inactive)
Cc1cc2ccccc2c(O)c1C#N	92.8% (inactive)
OCCN1CCOCC1	114% (inactive)
CC(=O)Oc1ccc(Br)cc1C(=O)O	109% (inactive)
C#CCSc1nnnn1-c1ccc(Br)c(C)c1	86.3% (inactive)
c1ccc2c(c1)Sc1ccccc1S2	103% (inactive)
